Screening data deposited in PubChem BioAssay by National Center for Advancing Translational Sciences (NCATS).
SARS PLpro yeast = SARS-CoV PLP inhibition in yeast; S. cerevisiae expressing SARS-CoV PLpro, growth rescue; Potency, µM (doses to about 32.9 µM), actives largely listed as activators; hit rate 0.19% among 330,000; AID 485353; calls by dose curve; also: nearly all actives have a fitted effect of over 55% in size
AmpC detergent = inhibitors of E. coli AmpC beta-lactamase with detergent; P00811; AmpC hydrolysis of nitrocefin, absorbance 480 nm, 0.01% Triton; Potency, µM (titrated, usually from 114 µM), most hits filed as inhibitors; hit rate 0.041% among 370,000; also: nearly all actives have a fitted effect of over 25% in size
Target sequence (P00811 whole entry, looked up): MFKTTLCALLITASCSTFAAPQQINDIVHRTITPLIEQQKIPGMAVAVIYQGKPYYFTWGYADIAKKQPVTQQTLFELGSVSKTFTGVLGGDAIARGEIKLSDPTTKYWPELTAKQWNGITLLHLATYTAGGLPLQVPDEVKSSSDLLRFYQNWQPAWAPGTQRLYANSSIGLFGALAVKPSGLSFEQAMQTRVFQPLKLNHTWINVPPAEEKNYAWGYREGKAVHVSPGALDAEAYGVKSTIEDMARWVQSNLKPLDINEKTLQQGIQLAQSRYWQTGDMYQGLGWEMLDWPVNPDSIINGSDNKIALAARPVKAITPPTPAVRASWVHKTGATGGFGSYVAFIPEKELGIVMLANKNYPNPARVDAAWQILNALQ
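AmpC (5.3 nM in the dispensed reagent) in 20 mM phosphate pH 7.0 with 0.01% (detergent screen) or 0.0001% Triton X-100 was preincubated with compounds for 15 min at room temperature. Nitrocefin was then added from an 800 uM solution, and hydrolysis was followed at 480 nm.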
Pf growth 96h = inhibits malaria parasite growth, 96 h | P. falciparum luciferase reporter growth, 96 h | Potency, µM (titrated, usually from 28.7 µM), usual class: inhibitors | hit rate 6.9% among 320,000
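P. falciparum expressing integrated firefly luciferase grown in erythrocytes (2% hematocrit, 0.05% parasitemia final) with compounds for 96 hours at 37 C, 5% CO2. Growth inhibition read as loss of luminescence after adding luciferase detection reagent.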
Sm TGR block = inhibitors of Schistosoma mansoni thioredoxin glutathione reductase; purified TGR, DTNB reduction, TNB absorbance 405 nm; Potency, µM (top dose mostly 114 µM), actives largely listed as inhibitors; Q962Y6; hit rate 3% among 360,000; also: nearly all actives have a fitted effect of over 60% in size
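Kinetic colorimetric format: TGR-catalysed, NADPH-driven DTNB reduction monitored via TNB absorbance. Enzyme dispensed at 20 nM; compound exposure 15 min at room temperature before reaction start.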
AmpC no deterg = inhibitors of E. coli AmpC beta-lactamase without detergent. Potency, µM (titrated, usually from 57.1 µM), most hits filed as inhibitors. hit rate 0.52% among 330,000. AID 485341. AmpC nitrocefin hydrolysis, absorbance 480 nm, 0.0001% Triton; also: nearly all actives have a fitted effect of over 20% in size
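20 mM phosphate pH 7.0 + 0.01% (detergent screen) or 0.0001% Triton X-100; 5.3 nM AmpC reagent; cpd preinc 15 min RT; nitrocefin (800 uM stock) to start; A480 q20 s × 4 min; Activity was normalised to no-enzyme and no-compound control wells.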
Pf growth 48h = P. falciparum growth inhibition at 48 hours (one generation). P. falciparum luciferase growth in erythrocytes, 48 h. Potency, µM (doses to about 28.7 µM), usual class: inhibitors. hit rate 5.9% among 310,000. AID 504832
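A one-generation exposure of luciferase-tagged malaria parasites in RPMI 1640/Albumax erythrocyte culture, 37 C and 5% CO2. Inhibition is inferred from decreased luminescence after adding detection reagent.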
Numbers stand for hits; . = inactive; ? = inconclusive; / = not tested or not shown; [ ] = another dose, or the depositor's remark. Compounds with a hit are over-represented: about 12% of the library has one in this group of screens. Unless noted, calls follow the shape of the dose curve; as a rule, active = well fitted curve in the direction sought with a large enough effect; inconclusive = small, poorly fitted or top-dose-only effect, or another doubt; inactive = no such curve, though single readings can be large; an effect the other way counts as inactive or inconclusive.

SMILES	SARS PLpro yeast	AmpC detergent	Pf growth 96h	Sm TGR block	AmpC no deterg	Pf growth 48h
CC(=O)c1ccc(Nc2cc(C)nc3nc(Cc4ccc(Cl)cc4)nn23)cc1	/	.	/	.	/	/
Cc1sc2nc(CSc3ccccc3)nc(N3CCC(C(N)=O)CC3)c2c1C	.	.	12µM	.	.	?
Cn1c(SCCCC(=O)c2ccc(F)cc2)nnc1-c1ccncc1	.	.	10µM	.	.	?
O=C1CCC(/C=C/c2ccccc2)=NN1Cc1ccc(F)cc1	.	.	.	.	.	.
COc1ccc(/C=C(\NC(=O)c2ccco2)C(=O)NCc2ccco2)cc1	.	.	.	.	.	.
O=c1cc(CSc2ccc(Cl)cc2)nc(-c2ccccn2)[nH]1	.	.	1.9µM	.	.	2.3µM
O=C(NCCCn1ccnc1)c1ccc(Br)o1	.	.	.	.	.	/
O=c1[nH]c(Cc2ccccc2)nc2c1oc1ccccc12	.	?	.	.	.	?
COc1ccc(N2CCN(C(=O)C3CCCN(c4ncnc5c4nc4n5CCCCC4)C3)CC2)cc1 (stereo not drawn)	.	.	.	.	.	12µM
CCOC(=O)N1CCN(C(=O)COc2ccccc2OC)CC1	.	.	/	.	.	2.3µM
Clc1ccc(NNc2ccnc3cc(Cl)ccc23)cc1	.	?	1.7µM	.	.	1.7µM
CCC(c1nnnn1C(C)(C)CC)N(CCN1CCOCC1)Cc1cc2cc(C)ccc2[nH]c1=O (stereo not drawn)	.	.	?	.	.	/
COc1ccc(Cn2ccc3nc(C)c(C(=O)Nc4ccc(OC)cc4OC)cc3c2=O)cc1	/	.	/	.	/	/
Cc1ccc(C23CC4CC(CC(C(=O)NC(C)C)(C4)C2)C3)cc1	.	.	9.3µM	.	.	.
COc1ccc(S(=O)(=O)N(CC(=O)NCc2ccncc2)Cc2ccccc2)cc1	.	?	5.2µM	.	.	?
COc1ccc(Br)cc1-c1nc2c(c(=O)[nH]c(=O)n2Cc2ccccc2)n1C	.	?	.	.	.	.
N#CC(=C1CCCC1)c1nc(-c2ccccc2O)cs1	.	.	.	25µM	?	.
O=C(NCC1(N2CCOCC2)CCCCC1)c1cccc(S(=O)(=O)N2CCc3ccccc3C2)c1	.	.	?	.	.	8.28µM
CSc1nnc(N2C(=O)C(O)=C(C(=O)c3ccco3)C2c2ccccc2F)s1 (stereo not drawn)	.	.	?	?	.	?
Cc1ccc(NC(=O)Cn2c(=O)n(Cc3ccccc3)c(=O)c3sc4ccccc4c32)cc1	/	.	/	.	/	/
COc1ccc(OC)c2c(C)cc(N3CCN(C(=O)c4ccc(F)cc4)CC3)nc12	/	.	.	.	/	?
Cc1ccc(S(=O)(=O)N2CCN(C(=O)Cc3ccc(S(=O)(=O)N4CCOCC4)s3)CC2)cc1	?	.	12µM	.	.	?
CC(C)c1cnc2c(c1SCc1ccc([N+](=O)[O-])cc1)c(=O)n(C)c(=O)n2C	/	.	/	.	/	/
Cc1ccc(/C=N/NC(=S)NCCc2ccccc2)s1	.	?	?	?	.	12µM
O=C(CSc1nccn1-c1ccc(Cl)cc1)NCc1ccc2c(c1)OCO2	.	?	?	.	.	/
SMILES	SARS PLpro yeast	AmpC detergent	Pf growth 96h	Sm TGR block	AmpC no deterg	Pf growth 48h
COc1ccc(CCn2c(-c3ccc(F)cc3)nc3c(c(=O)c4ccccc4n3C)c2=O)cc1OC	.	.	?	.	.	.
CCN(CC)S(=O)(=O)c1ccc2c(c1)N(CC(=O)NCCc1ccccc1)C(=O)CO2	/	.	/	.	/	/
Cn1ncc(S(=O)(=O)Cc2ccccc2)c(Cl)c1=O	.	.	.	0.16µM	.	.
COc1ccc(C2c3[nH]c4ccccc4c3C[C@H]3C(=O)N(CCCO)CC(=O)N23)cc1OC (stereo partly drawn)	.	.	.	.	.	.
O=C(NCc1ccccc1F)C1CCN(c2nn3cc(-c4ccc(F)cc4)nc3s2)CC1	/	.	/	.	/	/
COc1ccc(C)cc1S(=O)(=O)N(CC(=O)NCc1ccc(Cl)cc1)Cc1ccccc1	.	.	12µM	.	.	/
Cc1ccc(N2C(=O)C3C4C=CC(CNC(=S)N5CCN(c6ccccn6)CC5)(O4)C3C2=O)cc1 (stereo not drawn)	.	.	.	2.8µM	.	?
CCOC(=O)c1c(-c2ccccc2)csc1NC(=O)C(C)NCc1ccco1 (stereo not drawn)	.	.	13µM	.	.	?
CCC1CN(C(=O)Nc2ccccc2C(F)(F)F)c2ccccc2S1 (stereo not drawn)	/	.	/	.	/	/
O=[N+]([O-])c1ccc(O)c(C2=NNC(c3ccccc3F)C2)c1 (stereo not drawn)	.	.	.	5µM	.	.
COc1ccc(-c2noc(-c3ccc(NCCc4ccccc4)c([N+](=O)[O-])c3)n2)cc1OC	/	.	/	.	/	/
COc1ccccc1-c1cc(C(F)(F)F)nc(N2CCN(c3ccc(F)cc3)CC2)n1	.	.	13.1µM	.	.	.
CCOc1cc(C2Nc3ccccc3C(=O)N2c2ccccc2)ccc1O (stereo not drawn)	.	?	?	.	.	/
COc1ccc(C(=O)NC(c2ccccc2Cl)c2cc(Cl)c3cccnc3c2O)cc1 (stereo not drawn)	/	.	/	.	/	/
CC1(C)NC(C(=O)O)Cc2c1[nH]c1ccccc21 (stereo not drawn)	.	?	.	40µM	.	.
O=C(Nc1nc(-c2ccccc2)cs1)c1cccnc1	.	.	/	.	.	.
CSc1ccc(CCNC(=O)CN2C(=O)COc3ccc(S(=O)(=O)N4CCCCCC4)cc32)cc1	/	.	/	.	/	/
C#CCNC(=O)/C=C/c1ccc(OC)cc1	.	?	.	.	.	.
COc1ccc(-c2csc(NC(=O)c3ccc(OCC(=O)N4CCOCC4)c(OC)c3)n2)cc1OC	.	.	?	.	.	9.28µM
Cc1ccc(C2C(/C=C3/SC(=S)NC3=O)=C(c3cccs3)Oc3ccccc32)cc1 (stereo not drawn)	.	.	9.3µM	.	6.3µM	/
COc1ccc(C(=O)NC(C)c2cnn(-c3ccccn3)c2C)o1 (stereo not drawn)	.	.	?	.	.	.
CCOC(=O)C1=C(N)OC2=C(C(=O)CCC2)C1c1ccc(C)s1 (stereo not drawn)	.	?	/	.	.	.
